According to the supplement of paper PMC4466140:

The binders below were run against AgAbp1 (assay: SPOT peptide array binding signal intensity (averaged, normalized) (arbitrary units (background-subtracted, floor 0; scale differs between SH3 domains)); higher = stronger binding of the SH3 domain to the peptide).
Outline: (§1)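 SH3 domains from four yeast species were expressed as GST fusions in E. coli BL21(DE3) and purified on glutathione Sepharose. Each was incubated at 10 μg/ml overnight at 4°C in TBS-based blocking buffer on cellulose membranes bearing synthetic 15-mer peptides, in which serines replaced cysteines. Bound protein was detected with anti-GST antibody, an HRP anti-mouse secondary and luminol, then imaged and quantified with Genespotter. The binding signal is the normalized, background-subtracted spot intensity averaged over replicates, in arbitrary units that are not the same from one domain to another.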

| Binder | SPOT peptide array binding signal intensity |
| --- | --- |
| EVTPKVPERPSRRKT | 377 |

The binders below were run against AgBbc1 in the same assay as above.
Outline: as §1

| Binder | SPOT peptide array binding signal intensity |
| --- | --- |
| EVTPKVPERPSRRKT | 2180 |

Each binder was assayed against AgBem1-D1 in the same assay as above.
Outline: as §1

| Binder | SPOT peptide array binding signal intensity |
| --- | --- |
| EVTPKVPERPSRRKT | 13 |

The binders below were run against AgBzz1-D1 in the same assay as above.
Outline: as §1

| Binder | SPOT peptide array binding signal intensity |
| --- | --- |
| EVTPKVPERPSRRKT | 819 |

These binders were tested against AgBzz1-D2 in the same assay as above.
Outline: as §1

| Binder | SPOT peptide array binding signal intensity |
| --- | --- |
| EVTPKVPERPSRRKT | 136 |

Each binder was assayed against AgCyk3 in the same assay as above.
Outline: as §1

| Binder | SPOT peptide array binding signal intensity |
| --- | --- |
| EVTPKVPERPSRRKT | 1 |

What follows are binders tested against AgFus1 in the same assay as above.
Outline: as §1

| Binder | SPOT peptide array binding signal intensity |
| --- | --- |
| EVTPKVPERPSRRKT | 4.5 |

These binders were tested against AgHof1 in the same assay as above.
Outline: as §1

| Binder | SPOT peptide array binding signal intensity |
| --- | --- |
| EVTPKVPERPSRRKT | 21.8 |

These binders were tested against AgHse1 in the same assay as above.
Outline: as §1

| Binder | SPOT peptide array binding signal intensity |
| --- | --- |
| EVTPKVPERPSRRKT | 47 |

Each binder was assayed against AgLsb1 in the same assay as above.
Outline: as §1

| Binder | SPOT peptide array binding signal intensity |
| --- | --- |
| EVTPKVPERPSRRKT | 39.9 |

What follows are binders tested against AgLsb4 in the same assay as above.
Outline: as §1

| Binder | SPOT peptide array binding signal intensity |
| --- | --- |
| EVTPKVPERPSRRKT | 2480 |

Each binder was assayed against AgMyo5 in the same assay as above.
Outline: as §1

| Binder | SPOT peptide array binding signal intensity |
| --- | --- |
| EVTPKVPERPSRRKT | 1.25 |

Each binder was assayed against AgNbp2 in the same assay as above.
Outline: as §1

| Binder | SPOT peptide array binding signal intensity |
| --- | --- |
| EVTPKVPERPSRRKT | 44.5 |

These binders were tested against AgRvs167 in the same assay as above.
Outline: as §1

| Binder | SPOT peptide array binding signal intensity |
| --- | --- |
| EVTPKVPERPSRRKT | 11.3 |

These binders were tested against AgSho1 in the same assay as above.
Outline: as §1

| Binder | SPOT peptide array binding signal intensity |
| --- | --- |
| EVTPKVPERPSRRKT | 8.25 |

The binders below were run against AgSla1-D1-D2 in the same assay as above.
Outline: as §1

| Binder | SPOT peptide array binding signal intensity |
| --- | --- |
| EVTPKVPERPSRRKT | ≤ 0 |

The binders below were run against AgSla1-D3 in the same assay as above.
Outline: as §1

| Binder | SPOT peptide array binding signal intensity |
| --- | --- |
| EVTPKVPERPSRRKT | 7.75 |

The binders below were run against CaAbp1-D1 in the same assay as above.
Outline: as §1

| Binder | SPOT peptide array binding signal intensity |
| --- | --- |
| EVTPKVPERPSRRKT | 324 |

These binders were tested against CaAbp1-D2 in the same assay as above.
Outline: as §1

| Binder | SPOT peptide array binding signal intensity |
| --- | --- |
| EVTPKVPERPSRRKT | 620 |

What follows are binders tested against CaBbc1 in the same assay as above.
Outline: as §1

| Binder | SPOT peptide array binding signal intensity |
| --- | --- |
| EVTPKVPERPSRRKT | 2760 |

The binders below were run against CaBem1-D1 in the same assay as above.
Outline: as §1

| Binder | SPOT peptide array binding signal intensity |
| --- | --- |
| EVTPKVPERPSRRKT | 24 |

Each binder was assayed against CaBzz1-D1 in the same assay as above.
Outline: as §1

| Binder | SPOT peptide array binding signal intensity |
| --- | --- |
| EVTPKVPERPSRRKT | 1370 |

These binders were tested against CaBzz1-D2 in the same assay as above.
Outline: as §1

| Binder | SPOT peptide array binding signal intensity |
| --- | --- |
| EVTPKVPERPSRRKT | 406 |

Each binder was assayed against CaCyk3 in the same assay as above.
Outline: as §1

| Binder | SPOT peptide array binding signal intensity |
| --- | --- |
| EVTPKVPERPSRRKT | 420 |

These binders were tested against CaFus1 in the same assay as above.
Outline: as §1

| Binder | SPOT peptide array binding signal intensity |
| --- | --- |
| EVTPKVPERPSRRKT | ≤ 0 |

What follows are binders tested against CaHof1 in the same assay as above.
Outline: as §1

| Binder | SPOT peptide array binding signal intensity |
| --- | --- |
| EVTPKVPERPSRRKT | 4.88 |

What follows are binders tested against CaHse1 in the same assay as above.
Outline: as §1

| Binder | SPOT peptide array binding signal intensity |
| --- | --- |
| EVTPKVPERPSRRKT | 316 |

Each binder was assayed against CaLsb1 in the same assay as above.
Outline: as §1

| Binder | SPOT peptide array binding signal intensity |
| --- | --- |
| EVTPKVPERPSRRKT | ≤ 0 |

Each binder was assayed against CaLsb4 in the same assay as above.
Outline: as §1

| Binder | SPOT peptide array binding signal intensity |
| --- | --- |
| EVTPKVPERPSRRKT | 6660 |

These binders were tested against CaMyo5 in the same assay as above.
Outline: as §1

| Binder | SPOT peptide array binding signal intensity |
| --- | --- |
| EVTPKVPERPSRRKT | ≤ 0 |

Each binder was assayed against CaNbp2 in the same assay as above.
Outline: as §1

| Binder | SPOT peptide array binding signal intensity |
| --- | --- |
| EVTPKVPERPSRRKT | 80.8 |

What follows are binders tested against CaRvs167 in the same assay as above.
Outline: as §1

| Binder | SPOT peptide array binding signal intensity |
| --- | --- |
| EVTPKVPERPSRRKT | 177 |

What follows are binders tested against CaRvs167-3 in the same assay as above.
Outline: as §1

| Binder | SPOT peptide array binding signal intensity |
| --- | --- |
| EVTPKVPERPSRRKT | 2 |

These binders were tested against CaSho1 in the same assay as above.
Outline: as §1

| Binder | SPOT peptide array binding signal intensity |
| --- | --- |
| EVTPKVPERPSRRKT | ≤ 0 |

The binders below were run against CaSla1-D1-D2 in the same assay as above.
Outline: as §1

| Binder | SPOT peptide array binding signal intensity |
| --- | --- |
| EVTPKVPERPSRRKT | 786 |

What follows are binders tested against CaSla1-D3 in the same assay as above.
Outline: as §1

| Binder | SPOT peptide array binding signal intensity |
| --- | --- |
| EVTPKVPERPSRRKT | 0.5 |

Each binder was assayed against ScAbp1 in the same assay as above.
Outline: as §1

| Binder | SPOT peptide array binding signal intensity |
| --- | --- |
| EVTPKVPERPSRRKT | 141 |
